NS1 function inh: inhibitors of influenza NS1 protein function | Potency, µM (series often up to 46.1 µM) | 270,000 compounds, 0.4% hits | AID 2326; also: actives are rising curves; nearly all actives have a fitted effect of over 50% in size
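A cell-based growth assay was used: compounds that relieve NS1-induced slow growth of budding yeast raise OD600. Assay medium was yeast nitrogen base with ammonium sulphate and -URA supplement, pH 6.0, with 2% galactose.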
SARS PLpro yeast: SARS-CoV PLP inhibition in yeast; AID 485353; 330,000 compounds, 0.19% hits; S. cerevisiae expressing SARS-CoV PLpro, growth rescue; Potency, µM (highest dose often 32.9 µM), usual class: activators; also: nearly all actives have a fitted effect of over 55% in size
Pf growth 96h: inhibits malaria parasite growth, 96 h; Potency, µM (series often up to 28.7 µM), most hits filed as inhibitors; 320,000 compounds, 6.9% hits; P. falciparum luciferase reporter growth, 96 h; active = well fitted inhibition curve with a large enough effect; inconclusive = small, poorly fitted or top-dose-only effect, or another doubt; inactive = no such curve, though single readings can be large or run the other way
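96 h incubation, 37 C, 5% CO2, of luciferase-reporter P. falciparum-infected RBCs (2% hematocrit, 0.05% parasitemia final) with test compounds; endpoint luminescence.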
Pf growth 48h: P. falciparum growth inhibition at 48 hours (one generation); AID 504832; P. falciparum luciferase growth in erythrocytes, 48 h; Potency, µM (top dose mostly 28.7 µM), hits mostly inhibitors; 310,000 compounds, 5.9% hits; active = well fitted inhibition curve with a large enough effect; inconclusive = small, poorly fitted or top-dose-only effect, or another doubt; inactive = no such curve, though single readings can be large or run the other way
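Cell-based growth assay: transgenic P. falciparum expressing firefly luciferase, cultured in red cells within RPMI 1640 containing 0.5% w/v Albumax, 24 mM bicarbonate and gentamycin. A drop in luciferase activity indicates inhibition.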
A number is an active result; i = inactive; ? = inconclusive; nt = no result given; [ ] = another dose, or the depositor's remark. Sampled rows, rich in hits. Any-hit rate of the full collection: about 10%. Unless noted, calls follow the shape of the full dose curve.

SMILES | NS1 function inh | SARS PLpro yeast | Pf growth 96h | Pf growth 48h
Cc1nn(CCC#N)c(NC(=O)c2ccc(Cl)cc2Cl)c1P(=O)(Nc1ccc([N+](=O)[O-])cc1)N1CCOCC1 (stereo unspecified) | i | i | nt | 8.28µM
CC1C(=O)N2CCCc3cc(NS(=O)(=O)c4ccccc4)cc1c32 (stereo unspecified) | nt | i | ? | ?
CCCN1C(=O)c2ccccc2NC1c1ccc(Cl)cc1 (stereo unspecified) | i | i | i | 13µM
CC(C(=O)Nc1ccc(Cl)cc1Cl)N1C(=O)NC2(CCCC2)C1=O (stereo unspecified) | i | i | i | i
CNC(=S)N/N=C/c1c(C)cccc1Cl | i | i | 13µM | i
COc1cccc(/C=C/C(=O)OCC(=O)Nc2ccc(N3CCOCC3)cc2)c1OC | nt | i | i | i
O=c1oc(-c2ccc(Cl)c(Cl)c2)nn1-c1ccc(C(F)(F)F)cn1 | i | i | i | ?
CNC(=S)N/N=C/c1cn(Cc2c(F)cccc2Cl)c2ccccc12 | i | ? | ? | ?
COC(=O)c1ccc(Nc2c([N+](=O)[O-])c(=O)oc3ccccc23)cc1 | i | i | ? | i
CN1CCN(S(=O)(=O)c2ccc(Cc3ccc(S(=O)(=O)N4CCN(C)CC4)cc3)cc2)CC1 | i | i | 11.7µM | ?
O=C(CCCCCn1c(SCc2ccncc2)nc2ccccc2c1=O)NCc1ccco1 | i | i | i | 8.28µM
CN(C)S(=O)(=O)Oc1ccsc1C(=O)Nc1ccc(Cl)c(Cl)c1 | i | i | ? | ?
COc1ccc(C(=O)NC(=O)CSc2n[nH]c(N)n2)cc1 | nt | i | nt | nt
CCOC(=O)Cc1nn(C)c(=O)c2ccccc12 | i | i | 5.22µM | i
COc1ccc(CC(=O)NC2CC2)cc1OC | i | i | i | i
N#CCSc1nc2ccccc2c(=O)n1CCCC(=O)NCc1ccco1 | nt | i | i | i
COc1cccc(C2C3=C(N=c4s/c(=C\c5cccc(O)c5)c(=O)n42)c2ccccc2CC3)c1OC (stereo unspecified) | ? | i | ? | 2.33µM
CC(C)C(=O)NNC(=O)CSc1nc(C2CCCCC2)nc2ccccc12 | i | i | 1.5µM | i
O=C(NNc1nc2ccccc2s1)c1ccc(F)cc1 | i | i | ? | 13µM
CCc1c(C)nc(N)n2c(SCC(=O)Nc3ccccc3OC)nnc12 | i | i | 10µM | i
CC(OC(=O)CCN=C1NS(=O)(=O)c2ccccc21)C(=O)Nc1ccccc1F (stereo unspecified) | nt | i | i | i
O=[N+]([O-])c1cccc(C2Nc3cccc4cccc(c34)N2)c1 | i | i | i | 4.1µM
O=C(O)c1ccc(/C=C2\SC(=Nc3ccccc3)N(c3ccccc3)C2=O)cc1 | nt | i | 0.29µM | i
Cc1ccc(CCC(=O)Nc2ccc(C)c(C)c2)o1 | i | i | i | i
COc1cc(OC)cc(-c2cc(N)n(S(=O)(=O)Cc3ccccc3)n2)c1 | i | i | 8.28µM | nt
SMILES | NS1 function inh | SARS PLpro yeast | Pf growth 96h | Pf growth 48h
COc1ccccc1C(=O)N1N=C(c2ccc(NS(C)(=O)=O)cc2)CC1c1cccs1 (stereo unspecified) | i | i | i | i[0.00184 µM]
O=S1(=O)[C@H]([C@H]2CC3c4ccccc4C2c2ccccc23)[C@@H](N2CCCCC2)[C@@H]1c1ccccc1 | i | nt | nt | nt
Cc1ccccc1NCC(=O)Nc1cc(S(=O)(=O)N2CCCCC2)ccc1C | nt | i | ? | ?
Cc1ccc2c(CC(=O)Nc3ccc(F)c(S(=O)(=O)N4CCOCC4)c3)coc2c1 | nt | i | ? | ?
COc1ccc(C2CC(c3cccs3)=NN2C(=O)CSc2nc(=O)n3cc(C)ccc3n2)cc1 (stereo unspecified) | nt | i | 8.28µM | 10.4µM
COc1ccc(C2Nc3cccc4cccc(c34)N2)cc1Br | i | i | ? | 10µM
O=C(N=C1SC2CS(=O)(=O)CC2N1c1cccc(Cl)c1Cl)C1CC1 (stereo unspecified) | i | i | i | i
O=C(CC1SC(N2CCCCC2)=NC1=O)Nc1cccc(C(=O)NCc2ccccc2)c1 (stereo unspecified) | nt | i | nt | nt
CCOc1ccc(C2C=C(c3ccc(C)cc3)Nc3ncnn32)cc1 (stereo unspecified) | i | i | i | 10µM
CC1CCCC(C)N1C(=O)CSc1nnc(COc2ccccc2)n1-c1ccccc1 (stereo unspecified) | i | i | 15µM | nt
O=C1C(C23CC4CC(CC(C4)C2)C3)C(=O)N(c2ccccc2)N1c1ccccc1 | i | i | 7.4µM | i

Source: PubChem (National Center for Advancing Translational Sciences (NCATS))
